KKLEB tox – cytotoxicity in KKLEB CF airway cells, primary screen, cytotoxicity control for CF NF-kB inhibitor project, cell-based, uHTS, fluorescence assay plates; activity change (cytotoxicity), % at 5 µM; AID 602141, 2011; hit rate 0.36% among 360,000; KKLEB CF airway cells viability, ATPlite luminescence, overnight; stronger effect = lower value; cells stimulated with P. aeruginosa culture filtrate;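 active = corrected activity change at or below -50% at 5 µM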
HIF-2a inh – HIF-2a reporter inhibitors, primary screen, luminescence, 786-0 RCC cells | 786-0 RCC cells HIF-2a reporter, luciferase luminescence, overnight | AID 624352, 2012 | inhibition, % at 18.8 µM | hit rate 0.72% among 360,000;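 active = inhibition of the luminescence signal of 40% or more relative to plate controls, in a single-dose primary screen at 18.75 µM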
CF NFkB block – inhibitors of PAF-induced NF-kB signaling, primary screen, cell-based, GFP fluorescence, uHTS. inhibition, % at 5 µM. hit rate 0.86% among 360,000. KKLEB NF-kB-GFP reporter, GFP fluorescence overnight;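 active = at least 50% inhibition at 5 µM, scaled per plate between neutral and stimulator controls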;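 note: PAF is a Pseudomonas aeruginosa culture filtrate used as stimulus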
Peg3 prom inh – Peg3 promoter-driven luciferase inhibitors, primary screen, cell-based, HeLa, luciferase luminescence; HeLa PEG-Prom luciferase reporter, overnight; AID 588405, 2011; inhibition, % at 20 µM; hit rate 1.7% among 360,000;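 active = inhibition of at least 50% at 20 µM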
ABHD5-PLIN5 inh – ABHD5-PLIN5 interaction inhibitors, primary screen, cell lysate, split luciferase complementation, luminescence; Split G. princeps luciferase complementation, 4 h; inhibition, % at 4 µM; hit rate 0.78% among 360,000; AID 602281, 2012;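 active = inhibition above the mean inhibition across every tested compound plus 3 SD, cut at about 22% in these data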
Target sequence (Q00G26 whole entry, looked up): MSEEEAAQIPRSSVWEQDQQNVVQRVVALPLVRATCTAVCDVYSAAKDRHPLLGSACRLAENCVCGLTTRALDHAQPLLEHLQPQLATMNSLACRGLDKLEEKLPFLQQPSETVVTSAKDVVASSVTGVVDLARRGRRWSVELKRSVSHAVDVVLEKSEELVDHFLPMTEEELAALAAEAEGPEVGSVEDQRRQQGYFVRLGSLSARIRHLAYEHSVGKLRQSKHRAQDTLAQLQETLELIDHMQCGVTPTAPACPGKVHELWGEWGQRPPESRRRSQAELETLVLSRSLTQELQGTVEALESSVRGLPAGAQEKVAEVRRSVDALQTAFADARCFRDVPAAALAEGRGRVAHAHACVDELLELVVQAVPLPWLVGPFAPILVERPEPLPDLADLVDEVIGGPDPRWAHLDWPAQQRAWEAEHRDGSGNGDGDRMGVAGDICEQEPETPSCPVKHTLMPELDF
Target sequence (Q8WTS1 whole entry, looked up): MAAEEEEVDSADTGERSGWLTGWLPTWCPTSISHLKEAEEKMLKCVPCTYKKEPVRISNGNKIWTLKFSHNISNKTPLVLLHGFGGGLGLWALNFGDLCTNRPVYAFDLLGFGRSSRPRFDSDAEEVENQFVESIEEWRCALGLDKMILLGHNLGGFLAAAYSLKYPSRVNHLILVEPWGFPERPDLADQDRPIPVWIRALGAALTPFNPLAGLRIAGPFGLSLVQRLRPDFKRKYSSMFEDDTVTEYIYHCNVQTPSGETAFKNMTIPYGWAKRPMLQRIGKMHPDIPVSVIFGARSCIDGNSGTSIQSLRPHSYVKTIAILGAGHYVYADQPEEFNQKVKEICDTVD
Mdm2 MdmX PPI – inhibitors of human Mdm2-MdmX association, primary screen, cell-based, luminescence, split luciferase, SaOS-2, uHTS; SaOS-2 split-luciferase Mdm2/MdmX complementation; inhibition, % at 8 µM; Protein Mdm4 (Homo sapiens) + E3 ubiquitin-protein ligase Mdm2 (Homo sapiens), …; hit rate 3% among 330,000; AID 485346, 2010;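 active = inhibition of at least 50% at 8 µM in the primary screen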
CF NFkB inh conf – inhibitors of PAF-induced NF-kB signaling, retest, confirmation, cell-based, GFP fluorescence, single concentration. shares compounds with CF NFkB block. KKLEB CF airway cells, overnight. inhibition, % at 5 µM. hit rate 64% among 1,300. AID 602472, 2012; in the data active = inhibition above about 40%;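 note: stimulus PAF is a Pseudomonas aeruginosa filtrate and not platelet activating factor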
Each line names hits and unclear results; the compound was inactive in the other large screens (follow-up assays come after a bar, where shown). A selection: hits, their analogues and other compounds. The true share with any hit is near 4.6%.

Cc1ccc(C(=O)COC(=O)c2cc(Cl)ccc2O)cc1[N+](=O)[O-]	CF NFkB block 51.8 | CF NFkB inh conf 47.2
Cc1csc(N2CCCC2c2nc3cc(Cl)c(N4CCCCC4)cc3n2CCCO)n1 (stereo not drawn)	none
O=C(NCCN1CCOCC1)c1ccc2ccccc2c1	none
COc1cc(/C=C/c2cccc[n+]2C)ccc1OCC(=O)Nc1ccccc1C	none
CC1(C(=O)NS(=O)(=O)c2cccc(OC(F)F)c2)CCN1C(=O)CC(c1ccccc1)c1ccccc1 (stereo not drawn)	none (no result: Mdm2 MdmX PPI)
Cc1ccccc1Cn1ccc(NC(=O)c2nn(C)cc2[N+](=O)[O-])n1	CF NFkB block 60.3 | CF NFkB inh conf inactive
C/C(=N/NC(=O)c1cccs1)c1ccc(NC(=O)COc2ccc(Cl)cc2)cc1	CF NFkB block 59.0 | CF NFkB inh conf 77.8
CCCCNC(=S)N(C)/N=C/c1ccc(OCC(=O)Nc2ccc(OC)cc2)c(OC)c1	CF NFkB block 54.0 | CF NFkB inh conf inactive
CC(C)(C)c1ccc(C(=O)O/N=C(\N)Cc2cccs2)cc1	CF NFkB block 61.2 (no result: Mdm2 MdmX PPI) | CF NFkB inh conf inactive
Cc1ccsc1CN(C)c1ncnc2ccc(-c3ccoc3)cc12	CF NFkB block 83.6 (no result: Mdm2 MdmX PPI) | CF NFkB inh conf 96.7
O=C(NC(=S)Nc1cccc2[nH]ncc12)c1ccccc1	CF NFkB block 62.0 | CF NFkB inh conf inactive
Cc1onc(-c2c(Cl)cccc2Cl)c1/C(N)=N/OC(=O)C(C)(C)C	none
COc1ccc(NS(=O)(=O)c2cc(C(=O)N3CCN(C/C=C/c4ccccc4)CC3)ccc2C)cc1	none
O=C(C1CCN(S(=O)(=O)c2ccccc2)CC1)N1CCC1	none
COc1cc(/C=N/NC(=O)c2c(C)nnn2-c2nonc2N)ccc1O	none
COc1ccc(/C=C2\CCc3ccccc3C2=O)cc1O	none
O=C(NCCN1CCN(c2ccccc2)CC1)c1cccc(Br)c1	CF NFkB block 52.3 | CF NFkB inh conf 52.9
c1ccc(CNc2ncnc3scc(-c4cccs4)c23)nc1	CF NFkB block 52.2 | CF NFkB inh conf inactive
Cc1cc(NC(=O)c2cccc(S(=O)(=O)Nc3cccc(C(=O)O)c3)c2)no1	none
COc1ccc(-c2nc(-c3ccccc3)nc(N3CCN(C)CC3)c2C#N)cc1	none
COc1ccccc1-c1cc(NC=O)c2ncc(-c3ccc(F)cc3)n2c1	CF NFkB block 67.4 (no result: Mdm2 MdmX PPI) | CF NFkB inh conf 54.3
CCC(=O)OC1(C(C)=O)CCC2C3CCC4=CC(=O)CCC4(C)C3CCC21C (stereo not drawn)	CF NFkB block 50.7 (no result: Mdm2 MdmX PPI) | CF NFkB inh conf inactive
CC(C(=O)NCc1cccnc1)c1ccc([N+](=O)[O-])cc1 (stereo not drawn)	none
CCOC(=O)c1c(C)c2c(=O)[nH]cnc2n1-c1ccccc1	CF NFkB block 56.3 | CF NFkB inh conf 66.3
O=c1cc(-c2ccccc2)[nH]n1-c1ccccc1	CF NFkB block 58.2 (no result: Mdm2 MdmX PPI) | CF NFkB inh conf inactive
CCCCCCNC(=O)O[C@H]1Cn2c(=O)ccc(=O)n2[C@@H]2CN(S(=O)(=O)c3ccc(C)cc3)C[C@]12O	CF NFkB block 61.6, Peg3 prom inh 102.8, ABHD5-PLIN5 inh 22.6 (no result: Mdm2 MdmX PPI) | CF NFkB inh conf inactive
COc1ccc(CCNc2nc(-c3cccnc3)nc3ccccc23)cc1OC	CF NFkB block 58.4 | CF NFkB inh conf inactive
Cc1ccc(S(=O)(=O)N(C)C[C@@H]2OCc3cn(nn3)CCCC(=O)N([C@@H](C)CO)C[C@H]2C)cc1	none (no result: Mdm2 MdmX PPI)
C=CCNc1oc(-c2ccc(-c3ccccc3)cc2)nc1C#N	none
O=[N+]([O-])c1cc(S(=O)(=O)N2CCCC2)ccc1OCCOc1ccccc1	CF NFkB block 50.3 | CF NFkB inh conf inactive
C(COC1CC2CC1C1C2CC2OC21)OC1CC2CC1C1C2CC2OC21 (stereo not drawn)	none (no result: Mdm2 MdmX PPI)
COc1cccc(-c2cc(NC=O)c3ncc(-c4ccc(C(C)=O)cc4)n3c2)c1	CF NFkB block 59.0 (no result: Mdm2 MdmX PPI) | CF NFkB inh conf 62.7
CCCCc1ccc(NC(=S)Nc2ccc(Nc3ccc(OC)cc3)cc2)cc1	CF NFkB block 52.2 | CF NFkB inh conf inactive
C[C@@]12CCC=C[C@H]1[C@H](c1ccc(C(F)(F)F)cc1)N(Cc1ccccc1)C2=O	CF NFkB block 57.6 | CF NFkB inh conf inactive
CN(C(=O)COC(=O)c1nc(Cl)c(Cl)c(Cl)c1Cl)C1CCS(=O)(=O)C1 (stereo not drawn)	CF NFkB block 78.9, Peg3 prom inh 107.1 (no result: Mdm2 MdmX PPI) | CF NFkB inh conf inactive
O=c1oc2ccccc2cc1-c1ccc(O)cc1	none
COc1cc(C(=O)N(C)CC(=O)Nc2cccc(F)c2)ccc1OCc1ccccc1	none
O=C(Nc1ccc(OCC(=O)N2CCOCC2)cc1)c1cncc(Br)c1	CF NFkB block 57.2 | CF NFkB inh conf 48.1
COc1c(O)c(O)c2oc(-c3ccccc3)cc(=O)c2c1OC	none
C[C@H](CO)N1C[C@H](C)[C@H](CN(C)C(=O)Nc2ccc(C(F)(F)F)cc2)OCc2cnnn2CCCC1=O	none (no result: Mdm2 MdmX PPI)
C[C@@H]1CN([C@H](C)CO)C(=O)CCCn2cc(nn2)CO[C@H]1CN(C)C(=O)Nc1cccc(F)c1	none (no result: Mdm2 MdmX PPI)
COc1ccc(-c2cc(NC=O)c3ncc(-c4ccc(C(C)=O)cc4)n3c2)cc1OC	CF NFkB block 50.4, Peg3 prom inh 68.3 (no result: Mdm2 MdmX PPI) | CF NFkB inh conf inactive
Cc1c2ccncc2cc2c1[nH]c1ccccc12	CF NFkB block 55.4 (no result: Mdm2 MdmX PPI) | CF NFkB inh conf inactive
COc1cc(-c2cnc3c(NC=O)cc(-c4ccc(C)cc4)cn23)cc(OC)c1OC	CF NFkB block 50.9 (no result: Mdm2 MdmX PPI) | CF NFkB inh conf 71.1
CCN(CC)CCN(C(=O)CCS(=O)(=O)c1ccccc1)c1nc2cc3c(cc2s1)OCO3	CF NFkB block 53.3 | CF NFkB inh conf inactive
CN(C)CC(=O)N[C@@H]1CC[C@@H](CCNS(=O)(=O)c2ccccc2)O[C@@H]1CO	none (no result: KKLEB tox, CF NFkB block, Peg3 prom inh, Mdm2 MdmX PPI)
CC1(Cc2ccc(F)cc2)C(=O)Nc2ccc(-c3cccnc3)cc21 (stereo not drawn)	CF NFkB block 66.7 (no result: Mdm2 MdmX PPI) | CF NFkB inh conf 73.7
Nc1ccc2nc(-c3ccccc3)c(-c3ccccc3)nc2c1	CF NFkB block 66.7 | CF NFkB inh conf inactive
COc1ccc(NC(=O)COC(=O)C2CC2)c(OC)c1	none

Assay outcomes (PubChem BioAssay)
